Assay results published in PubChem BioAssay.
Activity calls are given as the source filed them.

Legend:
[1] = tested on: PRMT1 (protein arginine N-methyltransferase 1); test: PRMT1 binders on small-molecule microarrays, primary screen, biochemical, small-molecule microarray, 635 nm fluorescence (AID 1088); settings: small-molecule microarray binding, higher = more signal;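 note: binding of Prmt1 protein to compounds spotted on small-molecule microarray slides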
[2] = yeast growth modulation, basal conditions, primary screen, YJM789 clinical isolate, OD600, 24 h (AID 1089);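 note: growth of clinical yeast isolate S. cerevisiae YJM 789 seeded 1000 cells per well; test concentration not given here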; settings: S. cerevisiae YJM789 growth, higher = more signal, called active from +8 up or from −8 down
[3] = fission yeast growth modulation, primary screen, strain 972, OD600, 24 h, no modulator (AID 1090);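 note: basal condition with compound alone and no growth modifier present; test concentration not given here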; settings: S. pombe 972 growth, higher = more signal, called active from +8 up or from −8 down
[4] = S. cerevisiae growth modulation with rapamycin, primary screen, strain BY4716, OD600, 96 h (AID 1091); settings: higher = more signal, called active from +8 up or from −8 down; note: test concentration not given here
[5] = molecular target: Torsin-1A-interacting protein 2 (Homo sapiens) (UniProt Q8NFQ8); test: LULL1 binders on small-molecule microarray, primary screen, cell lysate, human LULL1 lysate, 635/667 nm fluorescence (AID 1092); settings: hLULL1 lysate binding, 635 nm fluorescence, higher = more signal;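 note: probe is lysate of COS7 cells overexpressing human LULL1; score merges per-feature 667 nm fluorescence with signal-to-noise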
Chain of Torsin-1A-interacting protein 2 (Homo sapiens) (Q8NFQ8 whole entry, looked up): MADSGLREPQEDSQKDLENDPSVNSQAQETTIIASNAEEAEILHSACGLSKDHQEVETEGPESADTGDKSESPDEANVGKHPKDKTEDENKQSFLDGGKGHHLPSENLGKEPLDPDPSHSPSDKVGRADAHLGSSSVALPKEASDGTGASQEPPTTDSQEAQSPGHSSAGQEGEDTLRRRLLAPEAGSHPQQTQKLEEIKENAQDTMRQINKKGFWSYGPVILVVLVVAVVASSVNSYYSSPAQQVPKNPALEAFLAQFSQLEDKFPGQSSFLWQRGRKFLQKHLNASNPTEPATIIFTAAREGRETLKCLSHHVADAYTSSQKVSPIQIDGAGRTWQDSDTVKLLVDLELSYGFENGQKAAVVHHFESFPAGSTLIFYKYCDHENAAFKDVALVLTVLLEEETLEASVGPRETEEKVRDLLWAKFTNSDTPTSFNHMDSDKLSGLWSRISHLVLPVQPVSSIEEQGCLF

[6] = E. coli growth modulation, two-sided OD650, primary screen, E. coli filamentation project, strain DRC41, 24 h (AID 1093); settings: OD650, 24 h, higher = more signal, called active from +8 up or from −8 down;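 note: MC1000 strain lacking acrAB efflux and sulA so SOS filamentation is blocked; test concentration not given here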
[7] = small-molecule microarray binders of probe aLefty2, primary screen, biochemical, biotinylated probe, 635/667 nm fluorescence (AID 1094); settings: higher = more signal;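 note: score merges spot fluorescence near 667 nm with spot signal-to-noise ratio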
[8] = tested on: Noggin (protein binding on small-molecule microarray); test: Noggin binders on small-molecule microarray, primary screen, biochemical, 635/667 nm fluorescence (AID 1095); settings: 635 nm fluorescence, higher = more signal;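 note: score merges 667 nm feature fluorescence with signal to noise over triplicate slides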
[9] = molecular target: Neurogenic locus notch homolog protein 3 (Homo sapiens) (UniProt Q9UM47); test: NOTCH3 binders on small-molecule microarray, primary screen, biochemical, 635/667 nm fluorescence (AID 1096); settings: NOTCH3 binding, 635 nm fluorescence, higher = more signal
Chain of Neurogenic locus notch homolog protein 3 (Homo sapiens) (Q9UM47 whole entry, looked up): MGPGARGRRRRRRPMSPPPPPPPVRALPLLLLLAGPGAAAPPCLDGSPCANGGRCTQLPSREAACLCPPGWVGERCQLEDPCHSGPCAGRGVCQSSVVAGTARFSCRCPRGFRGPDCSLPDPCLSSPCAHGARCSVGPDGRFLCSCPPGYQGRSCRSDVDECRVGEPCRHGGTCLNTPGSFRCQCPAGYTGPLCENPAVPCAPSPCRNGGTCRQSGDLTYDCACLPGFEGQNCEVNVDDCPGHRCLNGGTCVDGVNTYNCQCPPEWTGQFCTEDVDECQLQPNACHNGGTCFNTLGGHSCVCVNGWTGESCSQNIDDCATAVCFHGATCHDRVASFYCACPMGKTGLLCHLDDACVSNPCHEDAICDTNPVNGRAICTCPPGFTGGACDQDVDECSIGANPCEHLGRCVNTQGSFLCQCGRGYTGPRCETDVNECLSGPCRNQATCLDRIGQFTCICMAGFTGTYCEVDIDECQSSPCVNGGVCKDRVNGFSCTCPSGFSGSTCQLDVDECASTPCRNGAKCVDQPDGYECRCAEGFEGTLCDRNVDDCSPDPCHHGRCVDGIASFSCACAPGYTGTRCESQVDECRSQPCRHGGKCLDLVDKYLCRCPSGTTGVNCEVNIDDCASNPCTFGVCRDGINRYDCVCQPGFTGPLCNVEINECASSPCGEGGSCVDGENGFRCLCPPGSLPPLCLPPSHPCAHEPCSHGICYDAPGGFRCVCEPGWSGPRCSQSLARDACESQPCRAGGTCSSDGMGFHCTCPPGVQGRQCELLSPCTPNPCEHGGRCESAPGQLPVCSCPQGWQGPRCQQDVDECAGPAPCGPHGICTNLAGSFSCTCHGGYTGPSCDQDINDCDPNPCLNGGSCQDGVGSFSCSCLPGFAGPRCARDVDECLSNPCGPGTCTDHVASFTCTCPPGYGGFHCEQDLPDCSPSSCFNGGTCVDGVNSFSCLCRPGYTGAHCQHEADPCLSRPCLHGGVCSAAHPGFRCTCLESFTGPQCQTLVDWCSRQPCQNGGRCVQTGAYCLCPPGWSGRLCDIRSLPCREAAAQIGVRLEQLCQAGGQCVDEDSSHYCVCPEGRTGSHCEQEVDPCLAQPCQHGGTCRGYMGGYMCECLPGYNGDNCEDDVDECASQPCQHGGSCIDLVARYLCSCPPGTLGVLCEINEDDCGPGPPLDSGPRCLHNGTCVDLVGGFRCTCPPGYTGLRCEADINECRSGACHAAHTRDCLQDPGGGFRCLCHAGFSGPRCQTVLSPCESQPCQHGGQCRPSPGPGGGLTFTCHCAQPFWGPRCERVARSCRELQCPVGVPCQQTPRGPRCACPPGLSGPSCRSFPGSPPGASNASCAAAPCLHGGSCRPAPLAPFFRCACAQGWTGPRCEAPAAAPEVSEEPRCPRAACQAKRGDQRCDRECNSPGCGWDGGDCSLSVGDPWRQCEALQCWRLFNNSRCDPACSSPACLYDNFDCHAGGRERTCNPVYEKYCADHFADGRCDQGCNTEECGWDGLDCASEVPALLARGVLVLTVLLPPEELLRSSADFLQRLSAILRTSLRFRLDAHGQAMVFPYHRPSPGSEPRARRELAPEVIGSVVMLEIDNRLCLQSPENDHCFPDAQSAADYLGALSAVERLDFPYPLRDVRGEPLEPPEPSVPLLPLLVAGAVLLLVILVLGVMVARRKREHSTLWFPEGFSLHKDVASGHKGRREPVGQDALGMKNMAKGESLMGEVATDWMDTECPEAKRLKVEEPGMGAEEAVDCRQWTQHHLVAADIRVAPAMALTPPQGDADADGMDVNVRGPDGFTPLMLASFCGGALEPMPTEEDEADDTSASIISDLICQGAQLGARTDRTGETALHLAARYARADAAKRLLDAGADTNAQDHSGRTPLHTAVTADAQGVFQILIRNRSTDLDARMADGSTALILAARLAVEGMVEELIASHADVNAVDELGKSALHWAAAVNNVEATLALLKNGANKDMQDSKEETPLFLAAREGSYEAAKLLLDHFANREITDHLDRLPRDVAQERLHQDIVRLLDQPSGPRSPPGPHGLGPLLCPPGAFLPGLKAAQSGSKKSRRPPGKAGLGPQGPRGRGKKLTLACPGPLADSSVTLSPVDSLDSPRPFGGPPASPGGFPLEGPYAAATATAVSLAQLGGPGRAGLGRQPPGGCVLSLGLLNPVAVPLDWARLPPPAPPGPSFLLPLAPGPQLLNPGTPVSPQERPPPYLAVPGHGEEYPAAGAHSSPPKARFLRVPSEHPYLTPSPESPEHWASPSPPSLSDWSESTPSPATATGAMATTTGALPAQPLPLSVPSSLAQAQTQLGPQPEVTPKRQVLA

[10] = small-molecule microarray binders of probe aEGFR, primary screen, biochemical, biotinylated probe, 635/667 nm fluorescence (AID 1097); settings: higher = more signal;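 note: probe is a biotinylated anti-EGFR antibody binding compounds printed on slides; score combines fluorescence near 667 nm and signal to noise of each spot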

SMILES	composite z-score [1]	z-score [2]	z-score [3]	z-score [4]	composite z-score [5]	z-score [6]	composite z-score [7]	composite z-score [8]	composite z-score [9]	composite z-score [10]
COCCCNC(=O)[C@]1(Cc2ccccc2N=[N+]=[N-])N=C(c2ccc(OCCCO)cc2)O[C@@H]1c1ccccc1CN=[N+]=[N-]	1.51	-1.24 (inactive)	-0.365 (inactive)	4.94 (inactive)	3.18	1.01 (inactive)	0.465	0.579	1.09	0.606
CC(C)C(=C=CC[C@H](O)c1ccccc1OCCO)CCO	1.35	-0.655 (inactive)	-0.39 (inactive)	-0.236 (inactive)	2.48	-0.105 (inactive)	0.0349	-0.143	-0.131	-0.0915
CC(C)[Si]1(C(C)C)O[C@@H](c2ccccc2)c2cc(-c3ccc(-c4ccc(Cl)c(Cl)c4)o3)nc(CCc3ccccc3)c21	0.324	0.149 (inactive)	-2.2 (inactive)	3.08 (inactive)	0.883	-0.823 (inactive)	-0.126	-1.37	-1.78	-0.248
O=C1C2C=CC(C(O)CCc3ccccc3)N(Nc3ccccc3)C2C(=O)N1c1ccccc1 (stereo not given)	1.49	0.655 (inactive)	0.226 (inactive)	1.43 (inactive)	3.4	-1.88 (inactive)	0.231	0.0749	1.02	0.0864
O=C1O[C@H](c2ccccc2)[C@H](c2ccccc2)N2[C@H]1[C@@H](C(=O)NC[C@H](O)c1ccccc1)[C@]1(C(=O)Nc3ccc(C#CC4(O)CCCCCC4)cc31)[C@H]2c1ccccc1OCCO	1.54	2.05 (inactive)	1.27 (inactive)	5.14 (inactive)	2.84	0.0483 (inactive)	-0.119	1.08	0.644	-0.182
Cc1ccc(C(C)CC(O)C2C=CC3C(=O)NC(=O)C3N2Nc2ccccn2)o1 (stereo not given)	1.09	0.633 (inactive)	0.0293 (inactive)	0.124 (inactive)	1.94	0.504 (inactive)	-0.0225	0.312	-0.233	-0.0302
[N-]=[N+]=NCc1ccccc1C[C@]1(C(=O)NCCN2CCOCC2)N=C(c2ccc(OCCCO)cc2)O[C@H]1c1ccccc1CN=[N+]=[N-]	1.53	-2.57 (inactive)	-0.847 (inactive)	-0.802 (inactive)	-3.05	1.2 (inactive)	0.111	1.16	1.08	0.0278
COC(=O)[C@@]1(Cc2ccc(OC)cc2)[C@H]2c3cc(C(=O)N4CCCC4)n(C[C@H](O)CO)c3C[C@H]2CN1C(=O)c1ccccc1	-0.448	0.659 (inactive)	1.13 (inactive)	0.454 (inactive)	2.4	-0.0765 (inactive)	0.0069	-0.533	0.355	-0.175
[N-]=[N+]=NCc1ccccc1[C@H]1OC(c2ccc(OCCCO)cc2)=N[C@@]1(Cc1ccccc1)C(=O)NCC(O)CO (stereo not given in full)	1.25	-0.286 (inactive)	0.669 (inactive)	-1.22 (inactive)	3.5	0.203 (inactive)	0.102	-0.116	-0.046	0.0073
C=CCC(OC(C)=O)[C@@H]1[C@@H](N(Cc2cc3ccccc3o2)C(=O)c2ccc(-c3ccccc3)cc2)c2cc(OCCCO)ccc2N1C(=O)Cc1ccc2ccccc2c1 (stereo not given in full)	-0.598	1.06 (inactive)	0.263 (inactive)	1.49 (inactive)	0.898	0.0672 (inactive)	-0.166	-0.125	-0.376	-0.166
Cc1cccc(/C=C/C=O)c1	0.425	0.897 (inactive)	-4.56 (inactive)	-0.104 (inactive)	1.54	-0.0384 (inactive)	-0.186	0.0535	-0.136	-0.246
O=C1OCCC/C=C\[C@H]2OC34C=CCN(CCN5CCOCC5)C(=O)[C@H]3N(CCO)C(=O)[C@@H]4C12 (stereo not given in full)	-0.833	0.14 (inactive)	0.774 (inactive)	-0.131 (inactive)	-0.534	1 (inactive)	-0.18	-0.915	-1.23	-0.244
CC1CC/C=C\[C@H]2OC34C=CCN(c5ccc6ccccc6c5)C(=O)[C@H]3N(CCCCCO)C(=O)[C@@H]4C2C(=O)O1 (stereo not given in full)	-0.712	0.231 (inactive)	0.0271 (inactive)	-0.32 (inactive)	-1.87	-0.603 (inactive)	0.182	-1.21	-0.7	-0.233
[N-]=[N+]=NCc1ccccc1C[C@]1(C(=O)NCc2ccccc2)COC(c2ccc(OCCCO)cc2)=N1	1.01	1.67 (inactive)	0.816 (inactive)	36 (active)	3.12	1.21 (inactive)	-0.0438	0.0869	-0.146	-0.0828
